# TEAD-YAP block: TEAD-YAP interaction inhibition, primary screen, TEAD-YAP interaction inhibitor project, luminescence, HEK-TIYL cells | inhibition, % at 9.12 µM | TEAD-Gal4/YAP UAS-luciferase luminescence | 1.4% of 640,000 active; in the data active means inhibition above about 32%;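 further: 0% = median of test compound wells and 100% = reference inhibitor wells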
# GPR151 activ: activators of human GPR151, primary screen, cell-based, PathHunter beta-arrestin, luminescence | G-protein coupled receptor 151 (Homo sapiens), Q8TDV0 | PathHunter beta-arrestin GPR151 cells | activation, % at 11.2 µM | 1% of 650,000 active; in the data active means activation above about 4.9%;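 further: 0% = median of compound wells and 100% = cells with positive control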
# FBW7 activator: FBW7 E3 ligase activators, primary screen, biochemical, AlphaScreen, human; F-box/WD repeat-containing protein 7 (Homo sapiens), Q969H0; AlphaScreen FBW7–phospho-cyclin E peptide binding, activator screen; normalized activity (activation), % at 26.1 µM; 0.13% of 650,000 active; AID 1259310, 2017; in the data active means normalized activity above about 1.9%;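 further: purified mutant Fbw7 with reduced substrate affinity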
# MITF inh: MITF inhibitors, primary screen, biochemical, AlphaScreen, human; 0.91% of 650,000 active; AlphaScreen MITF homodimerization, bead proximity signal; inhibition, % at 2.6 µM; Microphthalmia-associated transcription factor (Homo sapiens), O75030; in the data active means inhibition above about 50%;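 further: 0% = vehicle wells with protein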
# GPR151 confirm: GPR151 activators, triplicate retest, confirmation, cell-based, PathHunter beta-arrestin, luminescence; shares compounds with GPR151 activ; GPR151 PathHunter beta-arrestin cells, 90 min; % of EA-reagent control over plate median; activation, % at 11.2 µM; 6,700 tested, under 10 active; AID 1508609, 2020;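 active means mean percent activation across replicates above the confirmation screen cutoff of 4.91%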
# GPR119 counter: GPR119 activators in beta-arrestin cells, counter-screen for GPR151 activator project, cell-based, PathHunter beta-arrestin, luminescence, triplicate; activation, % at 11.2 µM; shares compounds with GPR151 activ; 0.3% of 6,700 active; 90 min; 0 = compound-well median, 100 = enzyme-acceptor control;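 active means mean percent activation in the counterscreen above 29.09%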;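 further: counterscreen on off-target GPR119 to flag nonselective hits from the GPR151 activator screen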
# The depositor's hits bear a star; x = not tested or not shown. A selection: hits, their analogues and other compounds. The true share with any hit is near 3.4%.
SMILES,TEAD-YAP block,GPR151 activ,FBW7 activator,MITF inh,GPR151 confirm,GPR119 counter
O=C(N/N=C/c1ccccn1)c1ccc([N+](=O)[O-])cc1Cl,-4.6,1.8,-0.8,26.9,x,x
COc1ccc(C(c2sc3nc(C)nn3c2O)N2CCOCC2)cc1 (centres undefined),-2.2,0.1,0.1,7.1,x,x
COc1cccc(S(=O)(=O)N2CCC(c3nc(-c4cccnc4)no3)CC2)c1,1.8,7.4*,0.5,29.2,-1.0,-11.2
COc1ccc(NC(=O)c2sc(=S)[nH]c2N)cc1,-30.6,5.0*,-0.2,-4.3,-0.8,-11.7
O=C1CCC(=O)N1c1ccc(Oc2ccccc2)cc1,2.9,0.4,-0.1,-4.3,x,x
COc1ccc(N2CCN(C3CCCN(C(=O)c4csc(SC)n4)C3)CC2)cc1 (centres undefined),-1.2,4.9*,-0.2,4.8,0.8,9.0
Cc1ccc(C2c3c(-c4ccc(F)cc4)n[nH]c3C(=O)N2c2ccccc2)cc1 (centres undefined),0.5,0.3,-0.1,-28.2,x,x
COc1ccccc1Nc1nc(Cl)ccc1[N+](=O)[O-],-8.5,5.0*,0.1,0.9,0.2,1.7
CCOC(=O)c1ccc(NC(=O)c2cccc(OCC)c2)cc1,-18.3,-1.8,0.2,-4.9,x,x
O=C(CCC(=O)OCc1ccc([N+](=O)[O-])cc1)OCc1ccc([N+](=O)[O-])cc1,-6.6,5.5*,0.5,-2.1,0.5,5.1
CCOC(=O)c1nnn(CC(=O)NC(=O)Nc2cccc(CC)c2)c1C(=O)OCC,2.7,5.7*,0.0,3.0,1.5,10.1
COc1ccc(NCc2ccc(OC)c(OC)c2OC)cc1Cl,-30.9,7.9*,-0.3,17.4,1.3,15.3
COc1ccc(COC(=O)C2=C(C)NC3=C(C(=O)CC(C)(C)C3)C2c2ccc(O)c(OC)c2)cc1 (centres undefined),3.8,-0.2,-0.2,9.6,x,x
CNC(=O)CC1C(=O)N(c2cccc(C(F)(F)F)c2)C(=S)N1CCc1ccc(OC)c(OC)c1 (centres undefined),-9.2,8.6*,-0.1,0.8,-0.4,9.2
C/C(=N\Nc1ccc(C(F)(F)F)cc1[N+](=O)[O-])C1CC1,6.6,4.0,0.0,8.4,x,x
Cc1cc(C)cc(C(=O)Nc2ccc3c(c2)CCCN3S(C)(=O)=O)c1,-34.0,7.7*,-0.1,2.5,0.8,11.7
COC(=O)C1=C(C(=O)OC)SC(=C2C(=S)C(C)(C)N(C(=O)c3ccc(Br)cc3)c3c(OC)cccc32)S1,-9.4,1.2,0.2,-1.3,x,x
CCOC(=O)COc1ccc(S(=O)(=O)NC(C)CC)cc1 (centres undefined),3.9,5.3*,-0.1,-4.2,-0.2,9.3
Cc1ccc(Nc2ncnc(N)c2[N+](=O)[O-])cc1Cl,6.5,9.1*,-0.1,-3.6,0.1,1.5
COc1ccc2c(CNC3CCCC(C)C3C)c(C(=O)O)n(Cc3ccc(C)cc3)c2c1 (centres undefined),10.8,4.9*,0.2,9.6,-0.1,-0.1
CCCC12CN3CC(C)(CN(C1)C3C(O)C(O)C(O)C(O)CO)C2=O (centres undefined),8.7,-0.6,0.0,-2.2,x,x
CC(C)c1ccc(NC(=O)C2C3C=CC4(O3)C2C(=O)N(CCCN2CCOCC2)C4C(=O)NC2CCCCC2)cc1 (centres undefined),3.5,5.5*,-0.4,-8.4,0.8,11.8
O=S(=O)(Cc1ccccc1Cl)N(Cc1ccsc1)C1CC1,5.2,2.0,0.5,1.6,x,x
Cc1cccc(NC(c2cccc(O)c2)c2ccc3ccc(C)nc3c2O)n1 (centres undefined),10.6,0.0,-0.1,16.6,x,x
COc1ccc(-c2nnc(SCc3nc4ccccc4[nH]3)n2-c2ccccc2)cc1OC,-13.3,5.0*,0.2,-13.8,-0.6,-1.9
COc1cc(Nc2nc3ccccc3n3cnnc23)cc(OC)c1OC,-4.1,-1.0,-0.2,-4.1,x,x
Cc1ccccc1-n1nc2c(c1NC(=O)c1ccc(Br)cc1)CSC2,7.2,0.5,0.1,7.2,x,x
CC(C)CCNc1c(-c2ccccc2)c(=O)c1=O,7.6,6.9*,-0.3,-9.2,1.4,0.3
COc1cc(C(=O)N2CCCc3ccccc32)cc(OC)c1OC,-0.9,0.6,-0.2,9.5,x,x

# From PubChem
